Data reported in PubChem BioAssay AID686978 (National Center for Advancing Translational Sciences (NCATS), 2013).
About 64,000 (15%) of roughly 420,000 compounds were called active. Another 27% or so got no clear call; they are omitted. Only a sample is shown. Unmarked numbers belong to inactive results. The call rests on the fitted dose curve; in most records, active means well fitted inhibition curve with a large enough effect; inconclusive means small, poorly fitted or top-dose-only effect; inactive means flat fitted curve, though single readings scatter.

Assay: qHTS for Inhibitors of human tyrosyl-DNA phosphodiesterase 1 (TDP1): qHTS in cells in absence of CPT; further: nearly all actives have a fitted effect of over 55% in size
Conditions: DT40 Tdp1-/- hTDP1 cells, no CPT, ATP luminescence, 48 h; activity change, negative = growth inhibition: at 46.2 µM (top of the series)
How it was run: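 Growth kinetics read by CellTiter-Glo luminescence after ≥48 hr at 37 °C. Cells: DT40 Tdp1-/- stably carrying human TDP1, 400 per well, compound exposure in the absence of CPT (DMSO vehicle).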
On the % scale 0 is the no-effect control and ±100 the full control effect; potency means the concentration at half of the fitted maximal effect.

| Compound | activity change, negative = growth inhibition | Potency |
| --- | --- | --- |
| O=C1N=C(N2CCOCC2)S/C1=C\C=C/c1ccccc1 | -25.6% |  |
| COc1ccc(C(=O)NC(C)Cn2nc(C)cc2C)cc1OC1CCN(C(C)=O)CC1 (stereo not given) | -0.393% |  |
| O=C(Nc1ccc(F)c([N+](=O)[O-])c1)C1CCCO1 (stereo not given) | -22.9% |  |
| COc1ccc(CCNC(=O)CCCn2c(=O)c3ccccc3n(Cc3ccc(F)cc3Cl)c2=O)cc1OC | -1.95% |  |
| Nc1cc(=O)n(Cc2ccccc2)c(=O)n1Cc1ccccc1 | -9.87% |  |
| O=c1oc(/C=C/c2ccccc2)nc2ccccc12 | -24.3% |  |
| COc1ccc(Cl)cc1NC(=O)c1oc(C)nc1C | -4.86% |  |
| CNC[C@H](CC1CCCCC1)NC[C@H](NCCC1CCCC1)[C@H](C)O |  | 20.6 µM (active) |
| CC1CCN(C(=O)c2cccc(S(=O)(=O)N3CCCc4ccccc43)c2)CC1 |  | 11.6 µM (active) |
| Cc1nn(C)cc1C(=O)c1ccccc1 | 1.93% |  |
| O=C(CC(c1cccs1)N1Cc2ccccc2C1=O)Nc1ccc(F)cc1F (stereo not given) |  | 16.4 µM (active) |
| O=C(O)/C=C\C(=O)Nc1ccc(OCc2ccccc2)cc1 | 3.99% |  |
| CCCn1c(SCC(=O)Nc2ccc(C)c(S(=O)(=O)N3CCOCC3)c2)n[nH]c1=O | -12.2% |  |
| Cc1nc2cc(NCc3cccs3)ccc2n1C | 0.0187% |  |
| CCCCNC(=O)C1CCCNC1=O (stereo not given) | -7.1% |  |
| Cc1ccc(C(CC(=O)O)Nc2nc(N3CCCCC3)nc(N3CCCCC3)n2)cc1 (stereo not given) | -18.1% |  |
| Cc1ccc(S(=O)(=O)N2CCN(S(=O)(=O)N3CCOCC3)CC2)cc1 | -13.9% |  |
| Cc1ccc(-n2nc3c(c2NC(=O)CCC2CCCCC2)CS(=O)C3)cc1 (stereo not given) | -21.2% |  |
| O=C(CN1CCOCC1)Nc1c(Cl)cc(Cl)cc1Cl | 10.4% |  |
| Cc1ccc(NC(=O)C(CC(=O)O)C2CCCO2)c(C)c1 (stereo not given) | 0.0591% |  |
| Cc1ccc(-n2cc(CN(C)Cc3nccn3C)c(-c3cccc(C)c3)n2)cc1 |  | 23.1 µM (active) |
| Fc1ccc(CN2CCc3nc(Nc4ccccc4)ncc3C2)cc1F |  | 20.6 µM (active) |
| Cc1sc2ncnc(SCC(=O)NC3CCS(=O)(=O)C3)c2c1C (stereo not given) | -15.7% |  |
| Cc1ccc(S(=O)(=O)N2CCN(C(=O)c3cc(S(=O)(=O)N4CCOCC4)ccc3F)CC2)cc1 | -16.8% |  |
| COc1cc(/C=C(\C#N)C(=O)Nc2ccc3ccccc3c2)c([N+](=O)[O-])cc1OC | -10.2% |  |

| Compound | activity change, negative = growth inhibition | Potency |
| --- | --- | --- |
| O=C(CSc1ccsc1[N+](=O)[O-])N1CCCCC1 | -9.26% |  |
| Cc1nc(C(F)(F)F)ccc1C(=O)N1CCC1(C)C(=O)NS(=O)(=O)c1ccccc1 (stereo not given) | -4.76% |  |
| CC(=O)c1c(C)[nH]c(=S)c(C#N)c1-c1ccc(F)cc1 | 8.94% |  |
| COc1cc(NC(=O)N2CCOCC2)cc(OC)c1 | 5.47% |  |
| Fc1ccc(/C=N/n2c(COc3ccccc3)n[nH]c2=S)cc1 | -4.74% |  |
| CCCCNC1(C#N)CCN(Cc2ccccc2)CC1 | 15.8% |  |
| Cc1ccc(N=Cc2c(O)cc(C)oc2=O)c(C)c1 | -7.95% |  |
| COc1ccccc1CNC(=O)c1ccc(SC)cc1OC |  | 15.8 µM (active) |
| Cc1ccc2nc3n(c(=O)c2c1)CCC3 | -1.96% |  |
| Cn1cc(CN2CCC(C(O)CCc3ccccc3)CC2)c(-c2ccccc2F)n1 (stereo not given) | -15.1% |  |
| Cc1ccc(NC(=O)c2oc3ccccc3c2C)c([N+](=O)[O-])c1 | -25% |  |
| Cc1cc([N+](=O)[O-])c(-c2ccc(/C=N/n3cnnc3)o2)cc1Cl | -24.4% |  |
| Cc1cccc(-c2noc(CCC(=O)NC3CCCC3)n2)c1 | -23.5% |  |
| O=C(N/N=C/c1cccnc1)c1cc2ccccc2cc1O | -19.2% |  |
| Oc1cccc(/C=N/Nc2ccc(Cl)nn2)c1O |  | 0.13 µM (active) |
| Cc1ccc(S(=O)(=O)N2CCN=C2SCc2c(F)cccc2Cl)cc1 |  | 11.6 µM (active) |
| Cc1ccc(S(=O)(=O)N(C)C)cc1NC(=O)COC(=O)c1c(C)noc1C | -6.14% |  |
| CCOC(=O)c1c(-c2ccccc2)oc2ccc(OCC(=O)NN)cc12 | 1.78% |  |
| CC1Cc2ccccc2N1S(=O)(=O)c1c(N)n(C)c(=O)n(C)c1=O (stereo not given) | 0.0607% |  |
| O=C(CSc1nnc(Cc2ccccc2)n1-c1ccccc1)N1CCOCC1 | -0.859% |  |
| C=CCOc1nc2c(c(=O)n(C)c(=O)n2C)n1Cc1ccc(Cl)cc1Cl |  | 14.6 µM (active) |
| CCOC(=O)N1CCC(NC(=O)Cc2cn(C)c3ccccc23)CC1 | -10.6% |  |
| O=C(COC(=O)c1n[nH]c2ccccc12)Nc1ccccc1Br | -17.5% |  |
| COc1ccc(Nc2nc(Cl)nc(NCc3ccco3)n2)cc1 | -25.1% |  |
| O=C1CN(C(=O)COC(=O)C2CC(=O)N(Cc3ccco3)C2)c2ccccc2N1 (stereo not given) |  | inactive |
